# IP6K1 inhibitor: Primary qHTS assay for small molecule inhibitors of Inositol hexaphosphate kinase 1 (IP6K1). Inositol hexakisphosphate kinase 1 (Homo sapiens), Q92551. IP6K1 kinase, ADP-Glo luminescence, 2 h; active compounds read low. activity change, % (series mostly up to about 58 µM). actives 0.81% (n = 140,000). AID 1645851, 2021; in the data active = activity change below about -25%; note: % is set by controls: 0 for no effect and ±100 for the full control effect
# Target sequence (Q92551 whole entry, looked up): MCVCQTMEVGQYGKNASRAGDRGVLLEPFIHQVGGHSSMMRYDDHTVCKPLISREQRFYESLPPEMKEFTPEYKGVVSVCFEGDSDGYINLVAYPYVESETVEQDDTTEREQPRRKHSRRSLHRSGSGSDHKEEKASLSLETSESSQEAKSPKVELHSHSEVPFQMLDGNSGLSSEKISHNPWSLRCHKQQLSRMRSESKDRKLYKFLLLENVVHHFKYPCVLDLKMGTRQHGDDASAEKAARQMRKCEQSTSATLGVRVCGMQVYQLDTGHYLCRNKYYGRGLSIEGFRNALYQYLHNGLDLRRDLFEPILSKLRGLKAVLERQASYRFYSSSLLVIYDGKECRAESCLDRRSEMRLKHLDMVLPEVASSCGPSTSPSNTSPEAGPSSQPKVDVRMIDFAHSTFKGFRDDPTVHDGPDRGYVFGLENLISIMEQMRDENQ
#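 ADP-Glo luminescence measures ADP made by human IP6K1 during a 2 h RT reaction with ATP/IP6 (mix at 1.3 mM/130 uM); top library doses 57.5 and 19.1 uM final.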
# KDM5B inh: Primary screen for KDM5B Histone Demethylases FDH-coupled qHTS; Lysine-specific demethylase 5B (Homo sapiens), Q9UGL1; KDM5B demethylase, FDH-coupled NADH fluorescence (FDH is formaldehyde dehydrogenase); Potency, µM (series often up to 57.7 µM), most hits filed as inhibitors; actives 2.6% (n = 220,000); note: potency is the fitted concentration of half-maximal effect; 0% is about no effect; nearly all actives have a fitted effect of over 70% in size
#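 Compound dilutions met 200 nM (final) KDM5BΔAP for 10 min at room temperature before substrate addition. The substrate mix held 12.5 µM H3K4me3 with cofactors 25 µM α-ketoglutarate and 50 µM Fe²⁺. NADH signal gain over 30 min defined activity.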
# SNCA viab count: GF-AFC viability counterscreen for inhibitors of alpha-synuclein gene (SNCA) expression; HEK-293-SNCA-luc viability, GF-AFC fluorescence, 24 h; Potency, µM (doses to about 57.1 µM), for inactives: at the highest dose activity change, negative = cytotoxicity, actives largely listed as cytotoxic; actives 0.12% (n = 150,000); AID 1671193, 2021;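 note: potency is the fitted concentration of half-maximal effect; 0% = DMSO-treated cells and -100% = medium-only wells without cells; nearly all actives have a fitted effect of over 30% in size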
#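 Cytotoxicity counterscreen: after 24 h compound treatment of genome-edited SNCA-luciferase HEK-293 cells, live-cell protease substrate GF-AFC read by fluorescence after 30 min; activity scaled between DMSO (0%) and medium-only (-100%), curves Hill-fitted.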
# SNCA expr inh: Primary qHTS assay for inhibitors of alpha-synuclein gene (SNCA) expression | HEK-293 SNCA-luciferase knock-in, luminescence, 24 h | Potency, µM (doses to about 57.2 µM), inactives show at the highest dose activity change, negative = inhibition, actives largely listed as inhibitors | actives 0.17% (n = 140,000) | AID 1671194, 2021;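 note: potency is the fitted concentration of half-maximal effect; plate controls were DMSO cells for no effect and cell-free wells for full effect; nearly all actives have a fitted effect of over 45% in size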
# * = called active by the depositor; i = inactive; ? = inconclusive; · = not tested or not shown; [ ] = another dose, or the depositor's remark. This is a sample that favours compounds with a hit; in the whole collection about 2.8% have one here. Unless noted, calls come from the whole dose curve; as a rule, active = well fitted curve in the direction sought with a large enough effect; inconclusive = small, poorly fitted or top-dose-only effect, or another doubt; inactive = no such curve, though single readings can be large; an effect the other way counts as inactive or inconclusive.
SMILES,IP6K1 inhibitor,KDM5B inh,SNCA viab count,SNCA expr inh
CCC(C=C[C@@H]1OC(=O)C=C[C@H]1C)=C[C@H](C)CC=CC(C)=C[C@@H](C)C(=O)[C@@H](C)[C@H](O)[C@@H](C)CC(C)=CC(=O)O,·,·,?,0.16µM*
OC[C@@H]1O[C@H](CNCc2cccc(Cl)c2)[C@H](N2CCN(c3ccccn3)CC2)[C@@H]1O,8,25µM*,1%,5%
CN(C)C(=O)Cc1cccc(C(F)(F)F)c1,·,i,·,·
CCc1noc(-c2ccn3c(CNC(=O)Cc4ccccc4Cl)nnc3c2)n1,25,16µM*,2%,2%
C1CCC(CN2CCn3c(nnc3C3CCCNC3)C2)CC1 (configuration not stated),5,25µM*,-30%,-28%
COCCCNC(=O)c1cc(-c2ccc(Cl)cc2Cl)c2nncn2n1,16,·,3%[12.5 µM],-11%[87.6 µM]
Cc1cc(=O)oc2c(C)c(OC(=O)CN3C(=O)NC4(CCCCC4)C3=O)ccc12,·,i,·,·
Cc1cc(O)c(C2CCCCC2)cc1C1CCCCC1,·,i,·,·
Cn1cc(C(=O)NCC2CN(C(=O)c3ccc(Oc4ccccc4)cc3)CC23CN(c2ccccc2)C3)cn1 (configuration not stated),14,i,-23%,-38%
COc1ccc2c(C)c(CCC(=O)Nc3nc4ccccc4[nH]3)c(=O)oc2c1,·,i,·,·
OC1(CN2CCCCC2)CCN(c2cccc(C(F)(F)F)n2)C1 (configuration not stated),-4,28µM*,16%,-3%
COc1cccc(CC(=O)NC(C)C(=O)N2CCN(c3ccccn3)CC2)c1 (configuration not stated),30,25µM*,7%,2%
COc1cc(F)ccc1-c1cc(C(=O)NCc2c(C)cc(C)[nH]c2=O)c2c(c1)ncn2C,-1,?,-16%[87.6 µM],?
COCc1ccc2c(c1)c(OC(C)(C)C(=O)NCCN1CCOCC1)nn2Cc1cccnc1,-5,i,1%,7%
Cc1nc(C)n(CCNS(=O)(=O)c2ccccc2)n1,·,i,·,·
COCC(=O)N[C@@H]1CN(Cc2ccccc2C(F)(F)F)C[C@H]1CO,-4,i,-19%,-25%
COc1cc2c(cc1OC)C(C[C@H]1CN(C(=O)C(C)(C)C)CC[C@H]1CC(=O)O)=NCC2,5,i,2%[87.6 µM],-2%[87.6 µM]
CN(C)C(=O)c1ccc2c(c1)N(C)C(CC(=O)NC(C)(CO)CO)CO2 (configuration not stated),1,i,12%,10%
CC(C)S(=O)(=O)c1oc(-c2cccs2)nc1S(=O)(=O)c1ccc(F)cc1,-3,i,?,14µM*
CN(C)CCNC(=O)c1nc2nc(-c3ccccc3)c(Cl)cc2n1C,12,40µM*,1%[87.6 µM],32%[87.6 µM]
COc1cccc(CN2C[C@@H](F)[C@@H](OCc3nc4ccccc4o3)C2)n1,0,i,2%[87.6 µM],14%[87.6 µM]
CC(C)C(=O)Nc1ccc(C2(C(=O)N3CCN(c4ccccn4)CC3)CCCCC2)cc1,8,22µM*,0%,-5%
CCN(c1ccccc1)S(=O)(=O)c1ccc(NC(=O)c2nc(S(C)(=O)=O)ncc2Cl)cc1,-43*,?,10µM*,?
CCOc1cc(C2C(C(=O)OC)=C(C)NC3=C2C(=O)c2ccccc23)c(Br)cc1OC (configuration not stated),-2,?,3%,-18%
CCc1ccc(S(=O)(=O)c2nnn3c2nc(N2CCC4(CC2)OCCO4)c2sccc23)cc1,·,i,·,·
SMILES,IP6K1 inhibitor,KDM5B inh,SNCA viab count,SNCA expr inh
O=C(c1ccccc1F)N1CCC2(CC1)CC(=O)N(c1ccccc1)c1ccccc1O2,0,i,3%,-13%
CN1CCOc2c(C(=O)NCc3cccnc3)cc(-c3ccccc3)cc21,-14,28µM*,-26%[87.6 µM],-18%[87.6 µM]
O=C(O)c1cnc(NCc2cccnc2)nc1-c1ccc(Cl)cc1,-11,32µM*,3%,3%
CC(Cc1cccnc1)Nc1cc(-c2ccccc2F)nc2ccnn12 (configuration not stated),-15,28µM*,-4%,-5%
CCc1cccc(NC(=O)c2sc3nc[nH]c(=O)c3c2C)c1,18,i,1%,22%
CN1CCC2(CC1)CN(C(=O)CCc1ccccc1)Cc1ccccc1O2,-4,i,0%,0%
O=C(c1ccc(-c2ccc(N3CCSCC3)nc2)cc1)N1CCCCC1,20,28µM*,-18%,14%
CC(C)N1CCN(C(=O)c2cc3c(=O)[nH]c(-c4ccccc4)cn3n2)CC1,-14,25µM*,-14%,16%
COCCNC(=O)C1CCCN(c2nc3ncccc3o2)C1 (configuration not stated),16,28µM*,-4%[87.6 µM],9%[87.6 µM]
Cc1ccc(C(=O)N2CCCn3cc(-c4cccc(C#N)c4)nc32)cc1,7,32µM*,5%,73%
COc1cc(-c2ccnc3nc(-c4cccs4)nn23)cc(OC)c1OC,1,14µM*,-1%,71%
Cc1nc(-c2ccccc2)n(Cc2nc(-c3ccccc3)oc2C)c(=O)c1CCO,-9,i,-9%,-19%
CN1CCOc2c(C(=O)NCc3cnn(C)c3)cc(-c3cccnc3)cc21,-7,i,-12%[87.6 µM],-15%[87.6 µM]
CNC(=O)c1cc(-c2ccc(OC)nc2)cc2c1OCCN2Cc1cccnc1,-21,28µM*,9%[87.6 µM],-4%[87.6 µM]
Cc1ccccc1-c1cnc2[nH]cc(CC(=O)NC3CC3)c2c1,-17,28µM*,-16%[87.6 µM],-3%[87.6 µM]
O=C(NCCc1noc(-c2ccccc2)n1)C1NCCc2[nH]cnc21 (configuration not stated),18,35µM*,-14%,5%
O=C(NC1CC(c2nnc(CO)n2C2CC2)C1)c1ccc(F)cc1Cl (configuration not stated),14,i,4%,-4%
CC(C)CNc1ccc2c(n1)C(C)(C(=O)NC1CCN(C)CC1)CN(Cc1ccccc1)C2 (configuration not stated),0,i,-9%,-23%
CCC(=O)Nc1ccc(-c2c(-c3cc(OC)cc(OC)c3)nn(-c3ccc(C)cc3)c2OC(C)=O)cc1,1,28µM*,-5%,-7%
O=C(O)CCC(=O)N[C@H]1CO[C@H]2[C@@H]1OC[C@@H]2Nc1nccc(-c2cccc(F)c2)n1,-3,32µM*,1%[87.6 µM],11%[87.6 µM]
CN(C)CC(=O)Nc1ccc2n(c1=O)C[C@H]1C[C@@H]2CN(C(=O)c2ccc(-c3ccccc3)cc2)C1,-5,i,7%,0%
O=C(Nc1ccc(Cl)cc1)c1nc2c(o1)CCN(Cc1ccncc1)CC2,2,i,-7%[87.6 µM],1%[87.6 µM]

# Compound activity deposited in PubChem by National Center for Advancing Translational Sciences (NCATS).
